KB-V1 cytotox – KB-V1 MDR subline cytotoxicity | KB-V1 MDR cells viability, CellTiter-Glo, 72 h | Potency, µM (doses to about 46.1 µM), hits mostly cytotoxic | 400,000 compounds, 3.4% hits | AID 1347076; note: nearly all actives have a fitted effect of over 60% in size
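Compound-treated KB-V1 multidrug-resistant cells, 72 h, 37 degrees C; viability by CellTiter-Glo. Fitted qHTS curves give the values.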
TDP1 cell noCPT – qHTS for Inhibitors of human tyrosyl-DNA phosphodiesterase 1 (TDP1): qHTS in cells in absence of CPT; AID 686978, 2013; 420,000 compounds, 15% hits; Potency, µM (top dose mostly 46.2 µM), for the others: top-dose activity change, negative = growth inhibition, hits mostly inhibitors; DT40 Tdp1-/- hTDP1 cells, no CPT, ATP luminescence, 48 h; note: nearly all actives have a fitted effect of over 55% in size
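Seeded 400 DT40-hTDP1 cells/well (vehicle DMSO, no 20 nM CPT); pinned compounds; ≥48 hr at 37 °C; CellTiter-Glo luminescence as viability measure.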
KB-3-1 cytotox – kills parental KB-3-1 adenocarcinoma cells. KB-3-1 viability, CellTiter-Glo ATP luminescence, 72 h. Potency, µM (highest dose often 46.1 µM), actives largely listed as cytotoxic. 400,000 compounds, 1.4% hits; note: nearly all actives have a fitted effect of over 60% in size
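Cytotoxicity in the drug-sensitive parental line KB-3-1 was scored as loss of CellTiter-Glo luminescence following 72 h incubation with compound. Values come from curve fitting of normalized concentration-response data.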
DT40 TDP1 CPT – DT40-hTDP1 cell growth loss with CPT | chicken DT40 Tdp1-/-;hTDP1 cells + 20 nM CPT, ATP luminescence, 48 h | Potency, µM (series often up to 46.2 µM), for inactives: top-dose activity change, negative = growth inhibition, most hits filed as inhibitors | 420,000 compounds, 12% hits | AID 686979; note: nearly all actives have a fitted effect of over 55% in size
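Cell growth measured by CellTiter-Glo luminescence after a minimum 48 h, 37 C compound exposure with 20 nM CPT in Tdp1-knockout DT40 cells stably expressing hTDP1, seeded 400/well; qHTS titration format.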
HT1080 IDH1KD tx – HT-1080 IDH1 knockdown cell toxicity (counter line) | AID 686971 | 360,000 compounds, 2% hits | HT-1080 IDH1 knockdown viability, ATP luminescence, 48 h | Potency, µM (series often up to 46.1 µM), for the others: top-dose activity, negative = toxicity, usual class: cytotoxic;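 note: 0% = DMSO wells and -100% = cell-free medium wells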
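CellTiter-Glo luminescence after 48 h compound exposure at 37 degrees C of IDH1-knockdown HT-1080 cells in 5% FBS RPMI. %Activity scaled between DMSO wells and cell-free media wells, with curves fitted and assigned curve classes.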
HT1080NT lethal – kills 2HG-producing HT-1080-NT fibrosarcoma cells. HT-1080-NT fibrosarcoma viability, CellTiter-Glo ATP luminescence, 48 h. Potency, µM (top dose mostly 46.1 µM), for inactives: at the highest dose activity, negative = less viability, most hits filed as cytotoxic. 360,000 compounds, 1.6% hits;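 note: NT is the 2HG producing partner of a matched IDH1 knockdown line; 0% = DMSO-treated cells and -100% = media-only wells without cells; nearly all actives have a fitted effect of over 55% in size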
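Fibrosarcoma NT cells, 750 per well in 5% FBS RPMI, were exposed to compound for 48 hours. Viability: CellTiter-Glo luminescence.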
Numbers without * were called inactive; i = inactive; ? = inconclusive; · = no result given. An excerpt weighted towards active compounds, which were near 19% of everything screened. Calls come from the whole dose curve; as a rule, active = well fitted curve in the direction sought with a large enough effect; inconclusive = small, poorly fitted or top-dose-only effect, or another doubt; inactive = no such curve, though single readings can be large; an effect the other way counts as inactive or inconclusive. Unless noted, % is set by controls: 0 for no effect and ±100 for the full control effect; potency is the fitted concentration of half-maximal effect.

SMILES	KB-V1 cytotox	TDP1 cell noCPT	KB-3-1 cytotox	DT40 TDP1 CPT	HT1080 IDH1KD tx	HT1080NT lethal
CC(C)Sc1nc(N2CCOCC2)c2c(c1C#N)CC(C)(C)SC2	6.5µM*	?	?	?	-3%	-2%
O=C1N(Cc2ccccc2Cl)c2ccccc2C1(O)c1c[nH]c2ccccc12 (stereo not given)	?	?	i	16µM*	·	·
COc1ccc(OCc2nc(N)nc(Nc3ccccc3)n2)cc1	?	?	i	-25%	-7%	1%
Cc1ccc(N2C(=O)C(Cl)=C(N3CCCCCC3)C2=O)c(C)c1	i	15µM*	i	?	-10%	0%
N#Cc1cc(C#N)c(SCC(=O)N2CC(=O)Nc3ccccc32)nc1N	i	21µM*	?	21µM*	?	-14%
COc1ccc(S(=O)(=O)Nc2cc(S(=O)(=O)c3ccccc3)c(O)cc2C)cc1	i	-14%	i	-18%	-4%	2%
O=C(c1ccc(F)cc1)C1CCN(C(=O)c2ccc(Cl)cc2)CC1	i	18µM*	i	?	2%	-2%
COc1ccc(-c2cc(C(F)(F)F)nc(SCCC(=O)Nc3cc(C)on3)n2)cc1	i	-14%	i	-16%	-3%	0%
[O]=[Bi][O]C(=O)[O][Bi]=[O]	·	1%	·	?	·	·
Nn1c(Nc2ccccc2)nc2sc3c(c2c1=O)CCCC3	i	?	i	?	-10%	-5%
CCC(C)[C@H](NC(=O)NCc1ccc(Cl)cc1)C(=O)OC (stereo not given in full)	21µM*	-27%	i	-29%	0%	-5%
Cc1cc(NC(=O)CCCS(=O)(=O)c2nc(-c3cccs3)cc(C(F)(F)F)n2)no1	i	2.6µM*	13µM*	2.6µM*	5.8µM*	5.8µM*
CC1(C)Cc2c(c(-c3ccco3)nc3sc4c(NCCCO)ncnc4c23)CO1	?	8.2µM*	i	10µM*	-4%	0%
CCNCC(=O)N1c2ccccc2CCc2ccc(NC(=O)OC(C)C)cc21	i	16µM*	i	?	-17%	-25%
O=C1c2cccc3cccc(c23)C(=O)C1(O)O	i	2.3µM*	i	1µM*	18µM*	?
CC1CCN(CCNC(=O)C2CCCN(S(=O)(=O)c3cccc4nonc34)C2)CC1 (stereo not given)	i	-2%	i	?	-2%	-3%
Cc1cc(Cl)cc(Cl)c1CNc1c([N+](=O)[O-])c(=O)oc2ccccc12	i	16µM*	i	?	-17%	-17%
CCc1nc(NC(C)(C)C)c2cnn(-c3ccccc3)c2n1	i	18µM*	i	?	?	?
CNC(=O)[C@@]1(Cc2ccccc2)C=C[C@@H](C)N1C(=O)OC	i	-11%	i	1%	0%	4%
CCc1nn(CC(=O)NCc2cccc(OC)c2OC)c(=O)c2cc3occc3n12	·	-20%	·	-15%	·	·
O=C(COC(=O)CC1SC(N2CCCC2)=NC1=O)Nc1c(F)c(F)c(F)c(F)c1F (stereo not given)	i	-6%	i	-1%	-1%	-4%
COc1ccc([C@@]23Oc4cc(OC)cc(OC)c4[C@]2(O)[C@H](O)[C@H](C(=O)N(C)C)[C@H]3c2ccccc2)cc1	?	0.0092µM*	?	0.0073µM*	0.16µM*	?
COCCCNC(=O)c1cccc2c(-c3ccc(OC)cc3C)coc12	?	?	?	18µM*	?	?
CC(C)OC(=O)Nc1ccc2c(c1)N(C(=O)N1CCN(C)CC1)c1ccccc1CC2	?	13µM*	?	12µM*	23µM*	23µM*
CC1(C)N=C(N)N=C(N)N1c1ccccc1	?	0.13µM*	?	0.73µM*	1.6µM*	3.7µM*
SMILES	KB-V1 cytotox	TDP1 cell noCPT	KB-3-1 cytotox	DT40 TDP1 CPT	HT1080 IDH1KD tx	HT1080NT lethal
COC(=O)c1c(NC(=O)COC(=O)c2ccccc2O)sc2c1CCCCC2	?	-16%	i	13%	2%	4%
COc1ccc(-c2ccc(C)cc2)cc1[C@H]1[C@H]2C=CC[C@@H](C)[C@@H]2C(=O)N1Cc1ccccc1	i	?	i	?	3%	2%
C[N+]1(CC(=O)OCCCC2CCCCC2)CCCC1	i	21µM*	i	-28%	-2%	9%
O=C1CC(c2ccccc2)CC(O)=C1C=NCc1ccccc1 (stereo not given)	i	-18%	i	-22%	-8%	0%
COc1ccc(S(=O)(=O)NCc2ccc3c(c2)CCN3C(C)=O)cc1OC	·	?	·	-29%	·	·
Cc1ccc(C(=O)CC2(O)C(=O)N(Cc3ccccc3)c3ccccc32)c(C)c1 (stereo not given)	i	?	i	23µM*	·	·
Cc1noc(C)c1NC(=O)N(C)C[C@H]1Oc2c(NS(=O)(=O)c3cn(C)cn3)cccc2C(=O)N([C@H](C)CO)C[C@@H]1C	i	6%	i	4%	-5%	21%
CCN1CCN(C(=O)c2cc(S(=O)(=O)N3CCCCC3)ccc2Cl)CC1	i	-5%	i	-11%	4%	5%
CC(C)CC(=O)N1CCN(Cc2ccc3c(c2)OCO3)CC1	i	-16%	i	-20%	10%	-3%
COc1ccc(C(C)=O)cc1COc1cccc2cccnc12	i	?	i	-4%	-1%	3%
COc1ccc(/C=C(\C#N)c2nc3ccccc3[nH]2)cc1O	i	21µM*	i	15µM*	?	-19%
c1ccc(COc2ccc(OCCN3CCCC3)cc2)cc1	i	?	i	?	0%	-8%
CN(C)CCNC(=O)CN1C(=O)CCn2nc(-c3cn(C)c4ccccc34)cc21	i	4%	i	-13%	·	·
COc1cc2c(cc1OC)-c1nnc(-c3ccco3)n1C1(CCCC1)C2	i	18µM*	i	?	-7%	-1%
Cc1cccn2c(=O)c(/C=C(\C#N)c3nc4ccccc4s3)c(Oc3ccc(Br)cc3)nc12	i	6.5µM*	i	7.3µM*	·	·
Cc1sc2nc(CSCC(=O)N(CCC#N)c3ccccc3)[nH]c(=O)c2c1C	i	?	i	18µM*	-3%	5%

Source: PubChem BioAssay
